{
  "source": "the OligoGym collection",
  "data": [
    {"target": "PITPNM3", "experiment": "pooled miR-30 sensor sort-seq; sequence = guide strand", "settings": "shRNA", "values": [
      {"sequence": "TTCCTCGCTGTCTTCGTGGATC", "sensor-assay potency score (higher = more potent)": -1.05},
      {"sequence": "TTGCGCAGGATCATGCGCGAGT", "sensor-assay potency score (higher = more potent)": -0.913},
      {"sequence": "TTTGATGAAGCACTCCTGCATG", "sensor-assay potency score (higher = more potent)": -0.502},
      {"sequence": "TTCAGGTGAGAGACAAGCGAGA", "sensor-assay potency score (higher = more potent)": -0.748}
    ]},
    {"target": "PKD2L1", "experiment": "pooled miR-30 sensor sort-seq; sequence = guide strand", "settings": "shRNA", "values": [
      {"sequence": "TTGAATATCTTGATCCAGGCGA", "sensor-assay potency score (higher = more potent)": 0.38},
      {"sequence": "TTCAAAGATCTCTGAATCCTGA", "sensor-assay potency score (higher = more potent)": 0.0945},
      {"sequence": "TTCATCTTCAGGCTTCTTGGGT", "sensor-assay potency score (higher = more potent)": -0.0602},
      {"sequence": "TTGTTGTACTGTGTCTGCCAGA", "sensor-assay potency score (higher = more potent)": -0.963},
      {"sequence": "TAGTAATAAGCACTGGAGCTTG", "sensor-assay potency score (higher = more potent)": -0.791},
      {"sequence": "TACTTGAATATCTTGATCCAGG", "sensor-assay potency score (higher = more potent)": -0.611},
      {"sequence": "TAGTAGAAGATGAAGACGCAGA", "sensor-assay potency score (higher = more potent)": -0.533},
      {"sequence": "TTGTTGAAGCTGATGTACTTGA", "sensor-assay potency score (higher = more potent)": -0.253},
      {"sequence": "TTGACTGTGCGGATTTGCCAGG", "sensor-assay potency score (higher = more potent)": -0.754}
    ]},
    {"target": "PKIA", "experiment": "pooled miR-30 sensor sort-seq; sequence = guide strand", "settings": "shRNA", "values": [
      {"sequence": "TTGTTCTGTAGAACTTCGTTGT", "sensor-assay potency score (higher = more potent)": 0.279},
      {"sequence": "TTTGTTCTGTAGAACTTCGTTG", "sensor-assay potency score (higher = more potent)": 0.16},
      {"sequence": "TATTGCATTTCTTCTACCTGTT", "sensor-assay potency score (higher = more potent)": 0.0658},
      {"sequence": "TTTACTGGGTGAACACTTGAGC", "sensor-assay potency score (higher = more potent)": -0.0975},
      {"sequence": "TCATCATCTAGGTCGGAGCTAC", "sensor-assay potency score (higher = more potent)": -0.746},
      {"sequence": "TTCAAGGCTAATTCATTGCTGT", "sensor-assay potency score (higher = more potent)": 0.0225},
      {"sequence": "ATCTTCTTCACCTTCTGTCTTG", "sensor-assay potency score (higher = more potent)": -0.736},
      {"sequence": "TAACATGATAATGAGCAGGTTC", "sensor-assay potency score (higher = more potent)": 0.186},
      {"sequence": "TTTAACATGATAATGAGCAGGT", "sensor-assay potency score (higher = more potent)": 0.937},
      {"sequence": "TCTTGTTGATATCAAGACCTGC", "sensor-assay potency score (higher = more potent)": -0.396},
      {"sequence": "TAGAACTTCGTTGTGCATCTTC", "sensor-assay potency score (higher = more potent)": 0.489},
      {"sequence": "TACAGGAAGAATCATCATCTAG", "sensor-assay potency score (higher = more potent)": -0.916}
    ]},
    {"target": "PKIG", "experiment": "pooled miR-30 sensor sort-seq; sequence = guide strand", "settings": "shRNA", "values": [
      {"sequence": "TGGGGCGCTTCCCTCCACCTGT", "sensor-assay potency score (higher = more potent)": -1.57},
      {"sequence": "TCGAGTGCCAGCTCGCCCATGT", "sensor-assay potency score (higher = more potent)": -1.07},
      {"sequence": "TGTCCGGTCACAGGAGATGAAG", "sensor-assay potency score (higher = more potent)": -2.03},
      {"sequence": "TTACAGTGTCTTGAAAGTGTAC", "sensor-assay potency score (higher = more potent)": -0.626},
      {"sequence": "TTGATTGTCAGCTCTCTCCATA", "sensor-assay potency score (higher = more potent)": -0.293},
      {"sequence": "ATGTCAGGGACCGCATTCCGAC", "sensor-assay potency score (higher = more potent)": -1.85},
      {"sequence": "TTGCCAGCTTCCTTGTCTGGGG", "sensor-assay potency score (higher = more potent)": -0.658},
      {"sequence": "TAACATCTTGTGGTTACAGTGT", "sensor-assay potency score (higher = more potent)": -0.118},
      {"sequence": "TCAGGGACCGCATTCCGACGGC", "sensor-assay potency score (higher = more potent)": -0.897},
      {"sequence": "TAGGTGTCACTTATCCTGGTGG", "sensor-assay potency score (higher = more potent)": -0.436},
      {"sequence": "TCACAGCCTCTGAGTCTCCCTG", "sensor-assay potency score (higher = more potent)": -1.09},
      {"sequence": "TTCCTCACGCTCACAGCCTCTG", "sensor-assay potency score (higher = more potent)": -0.203}
    ]},
    {"target": "PKLR", "experiment": "pooled miR-30 sensor sort-seq; sequence = guide strand", "settings": "shRNA", "values": [
      {"sequence": "TAGCTCCTCAAACAGCTGCCGG", "sensor-assay potency score (higher = more potent)": -1.23},
      {"sequence": "ATGCTCTCCAGCATCTGTGTGG", "sensor-assay potency score (higher = more potent)": -1.11},
      {"sequence": "ATGGACTTTGCTAAGTCTCTTT", "sensor-assay potency score (higher = more potent)": -0.987}
    ]}
  ]
}
